# System: Toxoplasma gondii RH 2F1 tachyzoites (intracellular in HFF)
# Assay: parasite survival relative to DMSO control; higher = less antiparasitic activity, active = 20 or less
# Conditions: 1 µM; 72 h
# How it was run: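 Compound at 1 μM was applied for 72 h at 37°C in 5% CO2 to HFF cells in 96-well plates (5 × 10^3 cells/well) that had been infected for 3 h in D2 medium with 5 × 10^3 Toxoplasma gondii RH-2F1 tachyzoites carrying β-galactosidase. The readout was absorbance at 570 nm, 30 min after CPRG addition. Survival is reported as a percentage of the signal from infected wells given DMSO, based on at least 2 biological replicates.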
row,SMILES,parasite survival
1,OCCC#Cc1nc(-c2ccc(F)cc2)c(-c2ccncc2)n1CCCc1ccccc1,9.3% (active)
2,Cc1cc(NS(=O)(=O)c2ccc(-c3ccc(F)cc3F)cc2)no1,55% (inactive)
3,N#Cc1c(F)c(Cl)c(NCc2ccccc2)c(C#N)c1F,31.9% (inactive)
4,c1ccc(-c2nnc3c4ccccc4c(N4CCNCC4)nn23)cc1,11.3% (active)
5,NC(=O)c1c(N)sc2c1CCCCC2,48.8% (inactive)
6,CN(C)CC(=O)Nc1ccc2[nH]c(=O)c3ccccc3c2c1,55.3% (inactive)
7,Oc1cccc(C(Nc2nccs2)c2ccc3cccnc3c2O)c1 (stereo not given),2.96% (active)
8,N[C@H](CCC(=O)N[C@@H](Cc1c[nH]c2ccccc12)C(=O)O)C(=O)O,84.2% (inactive)
9,O=C(c1ccc(F)cc1)N1CCN2C(=O)c3ccccc3C12c1ccccc1 (stereo not given),64.9% (inactive)
10,Cc1ncc([N+](=O)[O-])n1CC(O)CN1CCOCC1 (stereo not given),52.5% (inactive)
11,O=S(=O)(NCB(O)O)c1ccc(-c2nnn[nH]2)cc1C(F)(F)F,34.1% (inactive)
12,COc1c(F)c(F)cc2c(=O)c(C(=O)O)cn(C3CC3)c12,63.8% (inactive)
13,NCc1ccc(S(N)(=O)=O)cc1,84.2% (inactive)
14,CCCCc1ccc(C(=O)O)nc1,54.6% (inactive)
15,Cc1c(CN(C)C(=O)/C=C/c2cnc3c(c2)C(C)(C)C(=O)N3)oc2ccccc12,54.1% (inactive)
16,CCOc1ccc(/C=N/NC(=O)C2CC2c2ccc(C(C)(C)C)cc2)cc1OCC (stereo not given),51.6% (inactive)
17,CC(Cc1ccccc1)C(=O)Nc1ccc(Cl)cc1C(=O)O (stereo not given),42% (inactive)
18,CC(C)c1cc2c(cc1S(=O)(=O)O)[C@@]1(C)CCC[C@@](C)(C(=O)O)[C@@H]1CC2,74.6% (inactive)
19,O=C(O)[C@H]1C2CCC(CC2)[C@@H]1Nc1nc(-c2c[nH]c3ncc(F)cc23)ncc1F,44.8% (inactive)
20,CCOC(=O)/C=C/[C@H](C[C@@H]1CCNC1=O)NC(=O)[C@@H](CC(=O)[C@@H](NC(=O)c1cc(C)on1)C(C)C)Cc1ccc(F)cc1,48.2% (inactive)

row,SMILES,parasite survival
1,Nc1nc(F)nc2c1ncn2[C@H]1O[C@@H](CO)[C@H](O)[C@@H]1O,30% (inactive)
2,CCCCCCCCC(CP(=O)(O)C(C)N)C(=O)O (stereo not given),62.7% (inactive)
3,CC(C)Oc1ccc(-n2cnc3cc(/C=C\c4ccc(C(C)(C)O)cc4)ccc32)cc1,31.7% (inactive)
4,CCOC(=O)N1CCN(c2ccc(Cl)cc2)CC1,54.3% (inactive)
5,NC(=O)[C@@H]1CC[C@@H]2CN1C(=O)N2OS(=O)(=O)O,39% (inactive)
6,COC1CC2CCC(C)C(O)(O2)C(=O)C(=O)N2CCCCC2C(=O)OC(C(C)CC2CCC(OCCO)C(OC)C2)CC(=O)C(C)/C=C(\C)C(O)C(OC)C(=O)C(C)CC(C)/C=C/C=C/C=C/1C (stereo not given),56.8% (inactive)
7,CCCCc1ccc(-c2cc(C(=O)O)cc(-c3ccc(Cl)cc3)n2)cc1,40.8% (inactive)
8,Nc1nc2c(ncn2COCCO)c(=O)[nH]1,67.4% (inactive)
9,C[C@H](NC(CC(=O)c1ccccc1C(F)(F)F)C(=O)O)c1ccccc1 (stereo not given in full),63% (inactive)
10,COc1ccc2c(c1OC)C(=O)OC2C1c2c(cc3c(c2OC)OCO3)CCN1C (stereo not given),68.3% (inactive)
11,O=[N+]([O-])c1ccc2c(CCc3c[nH]c4ccccc34)c[nH]c2c1,43.3% (inactive)
12,Cc1onc(-c2ccccc2)c1-c1ccc(S(N)(=O)=O)cc1,74% (inactive)
13,Cc1c(OCC(F)(F)F)ccnc1C[S+]([O-])c1nc2ccccc2[nH]1 (stereo not given),45.7% (inactive)
14,Cc1nc(Nc2ccc(F)cc2)nc(N2CCc3ccccc3C2C)c1C (stereo not given),20.5% (inactive)
15,O=C(Nc1nnc(-c2ccc(Cl)cc2)o1)c1nc2ccccc2s1,62.5% (inactive)
16,O=C(O)CCNC(=O)c1ccccc1,50.8% (inactive)
17,CN(C)c1[nH]c(=O)ncc1F,36.6% (inactive)
18,CNC(=O)C1O[C@@H](n2cnc3c(NCc4cccc(I)c4)nc(Cl)nc32)[C@H](O)[C@@H]1O (stereo not given in full),68.3% (inactive)
19,NCC(=O)Nc1ccc(-n2nc(C(F)(F)F)cc2-c2ccc3c(ccc4ccccc43)c2)cc1,13.7% (active)
20,C[C@H]1CC[C@@]2(O)C(C)(C)[C@@H]3CC[C@@]2(C)[C@H]1C3,55.5% (inactive)

# — the supplement of paper PMC10941209
